G9a inh: G9a (human) methyltransferase inhibition | Q96KQ7 | G9a H3K9 monomethylation, AlphaScreen, 2 h | Potency, µM (doses to about 102 µM), usual class: inhibitors | 8.8% of 350,000 active | AID 504332; note: nearly all actives have a fitted effect of over 75% in size
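Compounds were preincubated with 20 nM G9a for 15 min, after which biotinylated H3K9 peptide (500 nM) and SAM (20 uM) started a 2 h room-temperature reaction. Monomethylated product was quantified by antibody-based AlphaScreen chemiluminescence.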
PLK1 PBD inh: inhibitors of human PLK1 polo-box domain binding | AID 720504 | Plk1 PBD binding of FITC phosphopeptide, fluorescence polarization | P53350 | Potency, µM, hits mostly inhibitors | 2.8% of 360,000 active; note: series mostly up to about 57 µM; nearly all actives have a fitted effect of over 65% in size
JMJD2A Tudor inh: inhibitors of human JMJD2A Tudor domain | O75164 | AlphaScreen JMJD2A-Tudor / H3K4me3 peptide binding | Potency, µM (top dose mostly 114 µM), hits mostly inhibitors | 4.4% of 390,000 active; note: nearly all actives have a fitted effect of over 50% in size
Target sequence (O75164 whole entry, looked up, the tested form may be a part): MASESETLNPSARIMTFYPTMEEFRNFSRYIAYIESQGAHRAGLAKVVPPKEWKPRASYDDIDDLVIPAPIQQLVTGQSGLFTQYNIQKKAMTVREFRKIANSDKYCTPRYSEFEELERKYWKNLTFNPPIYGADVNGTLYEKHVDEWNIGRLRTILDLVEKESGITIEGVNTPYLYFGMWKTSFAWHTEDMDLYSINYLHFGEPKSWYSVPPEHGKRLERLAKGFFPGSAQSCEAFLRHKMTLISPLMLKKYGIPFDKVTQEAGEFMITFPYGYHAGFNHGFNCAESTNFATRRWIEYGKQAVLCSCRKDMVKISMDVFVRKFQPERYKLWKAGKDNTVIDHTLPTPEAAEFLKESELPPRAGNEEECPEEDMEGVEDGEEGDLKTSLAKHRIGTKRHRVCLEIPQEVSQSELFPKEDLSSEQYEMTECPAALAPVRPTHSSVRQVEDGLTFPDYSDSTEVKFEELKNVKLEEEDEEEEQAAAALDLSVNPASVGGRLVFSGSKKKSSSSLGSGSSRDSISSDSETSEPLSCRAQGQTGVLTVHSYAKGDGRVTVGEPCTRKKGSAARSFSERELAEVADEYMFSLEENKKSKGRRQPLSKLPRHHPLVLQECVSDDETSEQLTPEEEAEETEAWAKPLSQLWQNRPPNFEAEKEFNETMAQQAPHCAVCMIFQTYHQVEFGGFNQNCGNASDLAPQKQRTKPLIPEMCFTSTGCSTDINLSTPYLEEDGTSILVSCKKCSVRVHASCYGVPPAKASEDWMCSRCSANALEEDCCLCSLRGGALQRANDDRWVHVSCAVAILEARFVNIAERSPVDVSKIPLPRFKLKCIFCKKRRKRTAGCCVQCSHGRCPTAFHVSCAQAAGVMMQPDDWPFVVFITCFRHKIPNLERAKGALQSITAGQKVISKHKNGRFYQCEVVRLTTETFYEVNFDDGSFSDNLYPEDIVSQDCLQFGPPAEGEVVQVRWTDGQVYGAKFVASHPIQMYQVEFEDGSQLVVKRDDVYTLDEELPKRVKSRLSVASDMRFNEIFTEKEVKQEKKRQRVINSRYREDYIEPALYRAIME
12-LOX inh: blocks human arachidonate 12S-lipoxygenase; purified 12hLO, xylenol orange hydroperoxide absorbance; Potency, µM (doses to about 108 µM), actives largely listed as inhibitors; 1.1% of 580,000 active
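Purified human 12hLO (150 nM final) in 25 mM Hepes, 0.01% Triton X-100, pH 7.0 was preincubated 15 min at room temperature with compound. Then 40 uM arachidonic acid was added, 30 min. Hydroperoxide was read by Fe-XO absorbance ratio 573/405 nm.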
HP1b binding inh: inhibitors of HP1-beta chromodomain binding to methylated histone tails | P83916 | AlphaScreen HP1-beta / biotin-H3K9me3 peptide binding | Potency, µM (series often up to 114 µM), hits mostly inhibitors | 0.56% of 390,000 active | AID 540317; note: nearly all actives have a fitted effect of over 70% in size
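HP1-beta protein (50 nM final) preincubated 30 min at room temperature with biotinylated H3(1-18)K9me3 peptide (50 nM) in PBS pH 7.4, 0.01% Tween-20, then compound added for 30 min. AlphaScreen streptavidin donor/nickel chelate acceptor beads (10 ug/mL final), 30 min dark, luminescence read.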
BAZ2B inh: inhibitors of human BAZ2B bromodomain; Q9UIF8; AlphaScreen BAZ2B-H3K14Ac peptide displacement; Potency, µM (highest dose often 114 µM), usual class: inhibitors; 4.4% of 360,000 active; AID 504333; note: nearly all actives have a fitted effect of over 60% in size
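BAZ2B 50 nM plus b-H3(5-23)K14Ac 50 nM, PBS pH 7.4/0.01% Tween-20, 30 min RT; compound added (max 110 uM), 30 min RT; streptavidin donor/Ni-chelate acceptor beads 10 ug/mL final, 20 min dark; AlphaScreen read.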
Of the large screens only hits and unclear results are named; the others gave an inactive call; ! = not active in a repeat. Rows were chosen to be rich in hits. Some 9% of all compounds tested hit in one or more screens of this group. Calls come from the whole dose curve; as a rule, active = well fitted curve in the direction sought with a large enough effect; inconclusive = small, poorly fitted or top-dose-only effect, or another doubt; inactive = no such curve, though single readings can be large; an effect the other way counts as inactive or inconclusive.

C=CC[n+]1c(-c2ccccc2)csc1NC(C)(C)C	G9a inh inconclusive, HP1b binding inh inconclusive, BAZ2B inh 50.1µM
CCC(=O)OC1c2ccccc2C(=O)N1Cc1ccccc1 (centres undefined)	none
NC(=O)c1cccc(Nc2nc(C(N)CCc3ccccc3)cs2)n1 (centres undefined)	none (no result: G9a inh, JMJD2A Tudor inh, HP1b binding inh, BAZ2B inh)
CCOC(=O)N1CCC(N2C(=O)c3ccccc3C2Nc2ccc3c(C)cc(=O)oc3c2)CC1 (centres undefined)	none
O=C(CNc1cc(S(=O)(=O)N2CCOCC2)ccc1NCC1CCCO1)Nc1ccc(C(F)(F)F)cc1 (centres undefined)	JMJD2A Tudor inh inconclusive
C=C1c2cccc(OC)c2O[C@H](C(=O)OCC)[C@@H]1CCC(C)C	G9a inh 32µM (no result: PLK1 PBD inh, JMJD2A Tudor inh, 12-LOX inh, HP1b binding inh, BAZ2B inh)
CCOC(=O)c1c(C)[nH]c(C)c1S(=O)(=O)N1CCC(C(=O)Nc2ccc(OCC)cc2)CC1	none (no result: PLK1 PBD inh)
O=C(O)/C(=C\c1cccc(O)c1)c1ccc(S(=O)(=O)N2CCCC2)s1	G9a inh inconclusive, BAZ2B inh inconclusive
Cc1ccc(C)c(NC(=O)CN2C(=O)CCc3ccccc32)c1	G9a inh inconclusive, JMJD2A Tudor inh inconclusive, BAZ2B inh 79µM (no result: PLK1 PBD inh)
Cc1ccc(NC(=O)N/C=C/c2ccccc2)cc1	none
COc1ccc(CNC(=O)C2CCN(S(=O)(=O)c3ccc(C)cc3)CC2)cc1	none (no result: PLK1 PBD inh)
O=C(Cn1c(-c2ccccc2)noc1=O)Nc1ccc(S(=O)(=O)N2CCOCC2)cc1	none
C=CCOC(=O)C1=C(C)OC(N)=C(C#N)C1c1ccc(OC)c(CSc2ccccn2)c1 (centres undefined)	none
C=CCn1c(CNc2ccccc2)nnc1SCC(=O)N/N=C/c1ccc(O)cc1O	PLK1 PBD inh 26.7µM, HP1b binding inh inconclusive, BAZ2B inh inconclusive
O=C(Cc1cn2ccsc2n1)Nc1cccc(S(=O)(=O)N2CCCCCC2)c1	none (no result: G9a inh, PLK1 PBD inh, JMJD2A Tudor inh, HP1b binding inh, BAZ2B inh)
CN(CC(=O)NC1(C#N)CCCCC1)Cc1ccc(C(F)(F)F)cc1	12-LOX inh 28µM (no result: G9a inh, PLK1 PBD inh, JMJD2A Tudor inh, HP1b binding inh, BAZ2B inh)
CNC(=O)/C(C#N)=C\c1ccc(CNS(=O)(=O)c2ccc(Cl)cc2)o1	G9a inh inconclusive, PLK1 PBD inh 16.8µM, 12-LOX inh 44.7µM, BAZ2B inh inconclusive
CCOc1ccccc1NC(=O)C(=O)c1c[nH]c2ccccc12	none (no result: G9a inh, PLK1 PBD inh, JMJD2A Tudor inh, HP1b binding inh, BAZ2B inh)
Cc1cccc(-n2nc3c(c2NC(=O)c2ccco2)CSC3)c1C	G9a inh 40µM, PLK1 PBD inh inconclusive, JMJD2A Tudor inh 50µM, 12-LOX inh inconclusive
Cc1ccc(-c2nn(-c3ccccc3)cc2CN(Cc2ccccc2)C(=O)c2ccco2)o1	G9a inh 32µM, JMJD2A Tudor inh 56µM, 12-LOX inh inconclusive, BAZ2B inh 32µM
N#CC1(c2ccccc2)CCC(=O)N1Cc1ccccc1 (centres undefined)	none (no result: G9a inh)
CSc1cccc(NC(=O)c2[nH]c(C)c(C(C)=O)c2C)c1	G9a inh inconclusive, HP1b binding inh inconclusive, BAZ2B inh 50µM
O=C(COc1cccc(F)c1)N1c2ccccc2Sc2ccccc21	JMJD2A Tudor inh 56µM, HP1b binding inh inconclusive (no result: 12-LOX inh)
CCOc1cc(N2CCOCC2)c(OCC)cc1NC(=O)Cn1cnnn1	none (no result: G9a inh, BAZ2B inh)
CCN1CCN(S(=O)(=O)c2ccc(Cl)c(C(=O)Nc3cc(Cl)ccc3N3CCOCC3)c2)CC1	G9a inh inconclusive, JMJD2A Tudor inh inconclusive, BAZ2B inh inconclusive
O=S(=O)(O)c1cc(O)c2cc(Nc3ccccc3)ccc2c1	PLK1 PBD inh 18.9µM, JMJD2A Tudor inh 14.1µM, 12-LOX inh 35.5µM, HP1b binding inh 35.5µM (no result: G9a inh, BAZ2B inh)
NC(=O)C1CCN(c2ncccc2[N+](=O)[O-])CC1	none
COc1ccc(C(=O)NCc2nnc(SCC(=O)c3ccccc3)n2C)cc1OC	G9a inh 56µM
COc1ccc(O)c(C(=O)c2cc(SCC(=O)O)c3nc4sc5c(c4c(=O)n3c2)CCCC5)c1	PLK1 PBD inh 27µM, JMJD2A Tudor inh 25µM, 12-LOX inh 35µM, HP1b binding inh 25µM, BAZ2B inh 22µM
CC(=O)c1cccc(NC(=O)COC(=O)c2ccccn2)c1	BAZ2B inh inconclusive
Nc1nncn1C(=O)CCCOc1ccc(Cl)cc1Cl	G9a inh inconclusive
O=C1Nc2ccccc2/C1=N\N=C\c1ccc(O)c(O)c1	JMJD2A Tudor inh inconclusive, 12-LOX inh inconclusive, HP1b binding inh 32µM, BAZ2B inh 40µM (no result: G9a inh)
COc1ccc(NC(=O)N(O)C2(C#N)CCCCC2)cc1	none (no result: G9a inh, BAZ2B inh)
Cc1nn(-c2nc3c(c(=O)n(CCN4CCCCC4)c(=O)n3C)n2C(C)C)c(C)c1C	none (no result: G9a inh, PLK1 PBD inh, JMJD2A Tudor inh, HP1b binding inh, BAZ2B inh)
COc1ccc(CCNC(=O)CC2COc3ccccc3O2)cc1OC (centres undefined)	none
CC(=O)N1CCN(C(=O)c2ccc(-c3cccc(C(F)(F)F)c3)o2)CC1	G9a inh 50µM
CCc1ccc(NC(=O)CCNC(=O)Cn2cnc3ccccc3c2=O)cc1	PLK1 PBD inh 29.9µM, JMJD2A Tudor inh 50.1µM!, 12-LOX inh inconclusive
O=c1cnn(-c2ccc(Cl)cc2Cl)c(-c2ccccc2)c1	12-LOX inh inconclusive
CN(C)NC1CCS(=O)(=O)C1 (centres undefined)	G9a inh 10µM, JMJD2A Tudor inh inconclusive, 12-LOX inh inconclusive, BAZ2B inh inconclusive
COc1ccc(NCCN)cc1	none (no result: G9a inh, PLK1 PBD inh, JMJD2A Tudor inh, HP1b binding inh, BAZ2B inh)
CCN1C(=O)C(O)(CC(=O)c2c(C)coc2C)c2ccccc21 (centres undefined)	none
NC1=NC(=O)/C(=C\c2ccc(O)c([N+](=O)[O-])c2)S1	G9a inh inconclusive
Oc1c(/C=N/c2ccccn2)sc2ccccc12	G9a inh 8.9µM, JMJD2A Tudor inh inconclusive, 12-LOX inh inconclusive, BAZ2B inh 40µM
CCOC(=O)c1[nH]c2cc(OC)c(OC)cc2c1NC(=O)CN1CCN(C)CC1	G9a inh inconclusive (no result: PLK1 PBD inh, JMJD2A Tudor inh, 12-LOX inh, HP1b binding inh)
Cc1ncc(-c2c(-c3ccccc3)ncn2CC(c2ccco2)N2CCCC2)[nH]1 (centres undefined)	none (no result: G9a inh, PLK1 PBD inh, JMJD2A Tudor inh, HP1b binding inh, BAZ2B inh)
COCCC(=O)N1C[C@@H]2CCCN3CCC[C@@H]([C@H]23)[C@H]1CCCC(=O)NCC1CC1	none (no result: G9a inh, PLK1 PBD inh, JMJD2A Tudor inh, HP1b binding inh, BAZ2B inh)
CC(C)(C)SCCNC(=O)Nc1ccccc1	12-LOX inh inconclusive
Cc1oc(C)c2c(=O)ccc3c(c12)OC(N)=C(C#N)C3c1ccccc1 (centres undefined)	G9a inh 8.9µM, 12-LOX inh inconclusive, BAZ2B inh inconclusive
Cc1cc(N2C(=O)C(O)=C(C(=O)c3cc4ccccc4o3)C2c2cccs2)no1 (centres undefined)	G9a inh 35.5µM, PLK1 PBD inh inconclusive, JMJD2A Tudor inh inconclusive, 12-LOX inh inconclusive, BAZ2B inh inconclusive
COc1ccc(NC(=O)c2cc(=O)[nH]c3ccccc23)cc1	none
